# Measurements taken from PubChem BioAssay (NCATS).
# Calls of active or inactive are those of the source. Calls come from the whole dose curve; as a rule, active = well fitted inhibition curve with a large enough effect; inconclusive = small, poorly fitted or top-dose-only effect; inactive = flat fitted curve, though single readings scatter.
# Molecular target: DNA dC->dU-editing enzyme APOBEC-3G (Homo sapiens) (UniProt Q9HC16)
# Assay: qHTS for inhibitors of Vif-A3G interactions: Validation (AID 588379); note: 0% is about no effect
# Details: Vif-A3G protein interaction assay; series mostly up to 46.1 µM; activity change, negative = inhibition: at the top concentration
# Description: The recent discovery and characterization of host restriction factors, which provide a potent defense to invading retroviruses, has provided new targets for antiviral drug development. APOBEC3G (A3G) and APOBEC3F (A3F) are potent cytidine deaminases that block HIV-1 replication; HIV-1 expresses the Vif protein, which counteracts A3G and A3F by binding to them and inducing their proteasomal degradation.
# The Vif-A3G and Vif-A3F interactions provide two potential targets for development of small molecules which can interfere with the ability of Vif to degrade A3G or A3F. […] To identify inhibitors that can interfere with Vif mediated degradation of A3G and A3F, we have developed Hela cell lines that stably express A3G or A3F tagged with eYFP at the C-terminal end (A3G-eYFP or A3F-eYFP, respectively) and Vif. In the absence of an inhibitor, Vif induces degradation of A3G-eYFP and A3F-eYFP, and the cells are not fluorescent. In the presence of an inhibitor, it is expected that Vif will be unable to degrade A3G-eYFP and/or A3F-eYFP, resulting in an increase in yellow fluorescence. In this assays Vif A3G was screened against the Molecular Library Small Molecile Repository (MLSMR).
# NIH Chemical Genomics Center [NCGC]
# NIH Molecular Libraries Probe Centers Network [MLPCN]
# Assay Submitter (PI): Vinay Pathak, National Cancer Institute
# 5 uL of 700 cells/well of A3G-YFP cells are dispensed into black, clear bottom plates. The plates are incubated overnight at 37 deg C. 23 nL of compounds are added by pintool. The plates are incubated overnight at 37 deg C and then read on the TTP Acumen (Ex 488/ Em 500-530).
# Chain of DNA dC->dU-editing enzyme APOBEC-3G (Homo sapiens) (Q9HC16 whole entry, looked up): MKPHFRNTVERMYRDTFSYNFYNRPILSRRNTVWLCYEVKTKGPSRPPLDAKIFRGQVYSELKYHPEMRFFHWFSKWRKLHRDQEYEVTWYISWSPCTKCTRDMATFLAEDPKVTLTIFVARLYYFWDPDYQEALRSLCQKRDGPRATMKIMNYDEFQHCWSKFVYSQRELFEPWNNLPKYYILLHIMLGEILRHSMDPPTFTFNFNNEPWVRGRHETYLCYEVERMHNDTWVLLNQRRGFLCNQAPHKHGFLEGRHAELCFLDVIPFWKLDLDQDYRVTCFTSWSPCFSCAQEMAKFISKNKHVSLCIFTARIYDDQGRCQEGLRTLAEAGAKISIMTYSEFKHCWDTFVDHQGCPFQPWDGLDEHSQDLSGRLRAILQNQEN
SMILES,"activity change, negative = inhibition",outcome
CCN1CCC[C@H]1CNC(=O)c1c(OC)ccc(Br)c1OC,-16.7% (inactive),
CN=C(NC#N)NCCSCc1csc(N=C(N)N)n1,-0.335% (inactive),
COc1c(C)c2c(c(O)c1C/C=C(\C)CCC(=O)O)C(=O)OC2,,inactive
C[C@@H]1CN(CCCn2c3ccccc3c3ccccc32)C[C@H](C)N1,-10.3% (inactive),
CC(C)NC[C@@H](O)COc1cccc2ccccc12,,inactive
COc1cccc2c1C(=O)c1c(O)c3c(c(O)c1C2=O)C[C@@](O)(C(C)=O)C[C@@H]3O[C@H]1C[C@H](N)[C@H](O)[C@H](C)O1,-11.6% (inactive),
CNCC[C@@H](Oc1ccccc1C)c1ccccc1,-5.6% (inactive),
CN=C(NC#N)Nc1ccc(C2=NNC(=O)CC2C)cc1 (stereo not drawn),-0.416% (inactive),
COc1cc(-c2ccc(=O)[nH]n2)ccc1OC(F)F,0.201% (inactive),
CC(C)(Oc1ccc(Cl)cc1)C(=O)O,1.14% (inactive),
CC[N+](CC)(CCNC(=O)C(=O)NCC[N+](CC)(CC)Cc1ccccc1Cl)Cc1ccccc1Cl,-1.8% (inactive),
CC(C)(CO)[C@@H](O)C(=O)NCCCO,1.69% (inactive),
Nc1nc2ncc(CNc3ccc(C(=O)N[C@@H](CCC(=O)O)C(=O)O)cc3)nc2c(=O)[nH]1,4.44% (inactive),
